Results published in PubChem BioAssay (Tox21).
“And” between values parts separate entries of the source, which are not always exact repeats. Equal entries are not always repeated. Inconclusive results are not listed. Entries that show only a call come without a potency. Some structures have more than one record in an assay (separate samples or runs), and their calls can disagree. The source made the active and inactive calls. The call rests on the fitted dose curve; in most records, active means well fitted cell-killing curve with a large enough effect in the repeat runs; inconclusive means weak or mixed curves; inactive means no such curve, though single readings can be large or run the other way.

assay: qHTS assay to identify small molecule antagonists of the peroxisome proliferator-activated receptor delta (PPARd) signaling pathway - cell viability counter screen (AID 743213); conditions: PPARd-bla HEK293H viability, CellTiter-Glo luminescence, 17 h; series mostly up to 62 µM; further: nearly all actives have a fitted effect of over 50% in size
Text: U.S. Tox21 Program National Center for Advancing Translational Sciences [NCATS] NIH Chemical Genomics Center [NCGC] U.S. Environmental Protection Agency [EPA] National Institutes of Environmental Health Sciences [NIEHS] National Toxicology Program [NTP] U.S. Food and Drug Administration [FDA] Tox21 Assay Overview: The peroxisome proliferator-activated receptors (PPARs) are lipid-activated transcription factors of the nuclear receptor superfamily with three distinct subtypes namely PPAR alpha, PPAR delta (PPARd) and PPAR gamma. All these subtypes heterodimerizes with Retinoid X receptor (RXR) and have different physiological functions. […] To identify the compounds that inhibit PPAR-delta signaling, GeneBLAzer PPAR delta UAS-bla HEK293H cell line (Invitrogen, Carlsbad, CA, USA) containing a beta-lactamase reporter gene under the control of an Upstream Activator Sequence (UAS) was used to screen the Tox21 compound library. The cytotoxicity of the Tox21 compound library against the PPARd-bla cell line was tested in parallel by measuring the cell viability using CellTiter-Glo assay (Promega, Madison, WI) in the same wells.
Tox21 Assay Protocol Summary: PPARd-bla cells were dispensed at 3000 cells/5uL/well in 1536-well black wall/clear bottom plates using a Multidrop Combi (Thermo Fisher Scientific, Waltham, MA) dispenser. After the assay plates were incubated at 37 C and 5% CO2 for 5 h, 23 nL of compounds dissolved in DMSO, positive controls or DMSO only was transferred to the assay plate by a Pintool station (Kalypsys, San Diego, CA), followed by addition of 1ul L165041 (300 nM, final concentration in the wells). The assay plates were incubated at 37 C for 17 h, and then 1 uL of LiveBLAzerTM B/G FRET substrate was added using a Bioraptr Flying Reagent Dispenser (FRD) workstation (Beckman Coulter, Indianapolis, IN, USA). The assay plates were incubated at room temperature for 2 h and fluorescence intensity was measured by an Envision plate reader (PerkinElmer, Shelton, CT). For cell viability readout that measures cytotoxicity, 3 ul/well of CellTiter-Glo reagent was added into the assay plates using a Bioraptr FRD. After 30 min incubation at room temperature, the luminescence intensity in the plates was measured using a ViewLux plate reader (PerkinElmer).
Potency means the concentration at half of the fitted maximal effect.

Compound | Potency
COP(=O)(OC)C(O)C(Cl)(Cl)Cl (stereo not given) | inactive
CCCC[n+]1ccccc1C | inactive
CCC(=O)C(CC(C)N(C)C)(c1ccccc1)c1ccccc1 (stereo not given) | inactive and 37.4 µM (active)
O=C(O)COc1ccc(Cl)cc1Cl | inactive
CC(=O)O | inactive
CCn1cc[n+](C)c1C | inactive
CC(Cl)(Cl)C(=O)O | inactive
O=C(O)CC(O)(CC(=O)O)C(=O)O | inactive
Cc1cc(Cl)ccc1N | inactive
Oc1cccc2cccnc12 | 521 nM (active) and 155 nM (active)
CNC | inactive
COc1ccccc1N | inactive
C=CCOC(Cn1ccnc1)c1ccc(Cl)cc1Cl (stereo not given) | inactive
CC[N+]1(C)CCCC1 | inactive
CCNc1nc(Cl)nc(NCC)n1 | inactive
CCCC[N+]1(C)CCCCC1 | inactive
CCCCCCn1cc[n+](C)c1 | inactive
CCCn1cc[n+](C)c1 | inactive
O=P1(N(CCCl)CCCl)NCCCO1 (stereo not given) | inactive
O=c1[nH]c(=O)n(Cl)c(=O)n1Cl | inactive

Compound | Potency
O=C(O)CCl | inactive
CCCCCCCCCCCCCC[P+](CCCCCC)(CCCCCC)CCCCCC | 15.6 µM (active) and 3.92 µM (active)
O=S(=O)(O)O | inactive
Cc1cc(-c2ccc(N)c(C)c2)ccc1N | inactive
CC[N+](CC)(CC)CC | inactive
CCCCCC[n+]1ccccc1 | 55.5 µM (active) and inactive
CCCCCCCCCCCC(=O)O | inactive
CCOP(=S)(OCC)Oc1ccc2c(C)c(Cl)c(=O)oc2c1 | inactive
O=C(O)C(Cl)Cl | inactive
CCCCCCCCCCn1cc[n+](C)c1 | 22.1 µM (active)
Nc1ccc(-c2ccc(N)cc2)cc1 | inactive
CCCCCCCCn1cc[n+](C)c1 | inactive
CCCC[n+]1cccc(C)c1 | inactive
C[C@]12CCC(=O)C=C1CC[C@@H]1[C@@H]2CC[C@]2(C)C(=O)CC[C@@H]12 | inactive
CCC[N+]1(C)CCCCC1 | inactive
O=C(O)c1nc(Cl)ccc1Cl | inactive
CCCCn1cc[n+](C)c1 | inactive
Cc1cc(Cl)ccc1OCC(=O)O | inactive
O=c1nc(O)n(Cl)c(=O)n1Cl | inactive
CC(=O)[O][Hg][c]1ccccc1 | 1.53 µM (active) and 1.1 µM (active) and 1.68 µM (active)
